Source: PubChem BioAssay (NCATS)
Inconclusive results are not listed. A number with no mark means an inactive call. Activity calls are given as the source filed them. The call rests on the fitted dose curve; in most records, active means well fitted inhibition curve with a large enough effect; inconclusive means small, poorly fitted or top-dose-only effect; inactive means flat fitted curve, though single readings scatter.

Legend:
Experiment in all cases: Cytotoxic Profiling of Annotated Libraries Using Quantitative High-Throughput Screening (AID 1296008); further: nearly all actives have a fitted effect of over 60% in size
Conditions in all cases: Five cell lines viability, CellTiter-Glo ATP luminescence, 48-72 h; max response: hits give low values
[1] = tested on: CRL-7250
How it was run: (§1)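 Compounds were pin-transferred onto cells and incubated 48 or 72 hr at 37 degree Celsius, 95% humidity. CellTiter-Glo was added, plates sat 10 min at room temperature, then ATP-coupled luminescence was imaged as the viability read-out.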

[2] = tested on: HEK293
How it was run: as §1

[3] = tested on: HaCat
How it was run: as §1

[4] = tested on: KB-3-1
How it was run: as §1

[5] = tested on: NIH3T3
How it was run: as §1
On the % scale 0 is the no-effect control and ±100 the full control effect; potency means the concentration at half of the fitted maximal effect.

CC1=CCC[C@@H]2[C@](CCc3ccoc3)(C(=O)O)[C@H](C)CC[C@@]12C
max response [1]: -2.77% | max response [2]: -3.43% | max response [3]: -10.6% | max response [4]: 8.82% | outcome [5]: inactive

FC(F)(F)c1nnc2c(Sc3ccccc3)nc3ccc(Cl)cc3n12
Potency [1]: 3.66 µM (active) | Potency [2]: 5.8 µM (active) | Potency [3]: 4.61 µM (active) | Potency [4]: 5.17 µM (active) | outcome [5]: inactive

O=C(CCc1ccccc1)c1c(O)c([C@@H]2O[C@H](CO)[C@@H](O)[C@H](O)[C@H]2O)c(O)c([C@@H]2O[C@H](CO)[C@@H](O)[C@H](O)[C@H]2O)c1O
max response [1]: -8.34% | max response [2]: 0.0644% | max response [3]: 3.51% | max response [4]: 8.16% | outcome [5]: inactive

C=C(C)C(O)COc1ccc(CC(=O)O)cc1 (stereo not given)
max response [1]: -8.29% | max response [2]: 2.49% | max response [3]: -1.96% | outcome [4]: inactive | outcome [5]: inactive

CC1=CC23[C@H](C=C(C(=O)O)[C@@H]2COC(=O)[C@]3(O)CO)[C@@H]1C (stereo not given in full)
max response [1]: -1.44% | max response [2]: 2.57% | max response [3]: -3.69% | max response [4]: 5.88% | outcome [5]: inactive

C=C1C(OC(C)=O)CCC2(C)CC3(O)OC(=O)C(C)=C3CC12 (stereo not given)
outcome [1]: inactive | max response [2]: -4.29% | max response [3]: -1.9% | outcome [4]: inactive | outcome [5]: inactive

Cc1cc(CNC(=O)c2cc(C(=O)NCc3ccc(F)c(C)c3)ncn2)ccc1F
max response [1]: 4.78% | max response [2]: 1.88% | max response [3]: -0.507% | outcome [4]: inactive | outcome [5]: inactive

COc1cc(/C=C/C(=O)OCC2OC(OC3(CO)OC(CO)C(O)C3O)C(O)C(O)C2O)ccc1O (stereo not given)
max response [1]: 0.86% | max response [2]: 0.768% | max response [3]: 2.88% | outcome [4]: inactive | outcome [5]: inactive

CC(C)=CC1C[C@](C)(O)[C@@H]2[C@H]3CCC4[C@@]5(C)CC[C@H](O[C@@H]6OC[C@H](O)[C@H](O[C@@H]7O[C@H](CO[C@@H]8O[C@H](CO)[C@@H](O)[C@H](O)[C@H]8O)[C@@H](O)[C@H](O)[C@H]7O)[C@H]6O[C@@H]6O[C@@H](C)[C@H](O)[C@@H](O)[C@H]6O)C(C)(C)[C@@H]5CC[C@@]4(C)[C@@]34CO[C@@]2(C4)O1 (stereo not given in full)
max response [1]: -1.09% | max response [2]: -3.55% | max response [3]: 4.88% | outcome [4]: inactive | outcome [5]: inactive

O=C(NC1Cc2ccccc2N(C[C@@H](O)CO)C1=O)c1cc2cc(Cl)sc2[nH]1 (stereo not given in full)
max response [1]: -1.76% | Potency [2]: 16.4 µM (active) | max response [3]: -0.0172% | max response [4]: 3.62% | outcome [5]: inactive

CC(C)(CC(=O)N1CCCC1)NCC(=O)N1C[C@@H](F)C[C@H]1C#N
max response [1]: -2.43% | max response [2]: -0.937% | max response [3]: -28% | max response [4]: 1.01% | outcome [5]: inactive

Cc1cc(CO)c(O)c(C(=O)CC2CC(=O)NC(=O)C2)c1
outcome [1]: inactive | max response [2]: 4.74% | max response [3]: -10.8% | outcome [4]: inactive | outcome [5]: inactive

CC(=O)NCC1CN(c2ccc(-c3ccc(CNCc4cn[nH]n4)cc3)c(F)c2)C(=O)O1 (stereo not given)
max response [1]: 0.231% | Potency [2]: 1.3 µM (active) | max response [3]: 1.71% | max response [4]: -15.8% | outcome [5]: inactive

CC1(C)CC[C@]2(C(=O)O[C@@H]3O[C@H](CO[C@@H]4O[C@H](CO)[C@@H](O)[C@H](O)[C@H]4O)[C@@H](O)[C@H](O[C@@H]4O[C@H](CO)[C@@H](O)[C@H](O)[C@H]4O)[C@H]3O)CC[C@]3(C)C(=CCC4[C@@]5(C)CC[C@H](O[C@@H]6OC[C@@H](O)[C@H](O)[C@H]6O)[C@@](C)(C(=O)O)C5CC[C@]43C)[C@@H]2C1 (stereo not given in full)
outcome [1]: inactive | max response [2]: -19.5% | max response [3]: -27.8% | outcome [4]: inactive | outcome [5]: inactive

O=C(OC[C@H]1O[C@@H](Oc2ccccc2CO)[C@H](O)[C@@H](O)[C@@H]1O)c1ccccc1
max response [1]: -0.775% | max response [2]: 0.13% | max response [3]: 0.855% | max response [4]: 3.27% | outcome [5]: inactive

C=C1CCC2(OC1)OC1CC3C4CC=C5CC(O)CC(O[C@@H]6OC[C@H](OC(=O)C(O)C(C)CC)[C@H](O)[C@H]6O[C@@H]6O[C@@H](C)[C@H](O)[C@@H](O)[C@H]6O)C5(C)C4CCC3(C)C1C2C (stereo not given in full)
max response [1]: -2.78% | max response [2]: -1.63% | max response [3]: -7.88% | outcome [4]: inactive | outcome [5]: inactive

CCNC(=O)OC1CCN(c2nncc3cc(OC)c(OC)cc23)CC1
max response [1]: -1.25% | max response [2]: 2.54% | max response [3]: -16.1% | outcome [4]: inactive | outcome [5]: inactive

COc1ccc(C(=O)NCc2cc(C(C)C)no2)cc1OC1CCN(C)CC1
max response [1]: -1.84% | max response [2]: -4.29% | max response [3]: 4.96% | max response [4]: -1.9% | outcome [5]: inactive

C/C(=C\CC/C(C)=C/CC[C@]1(C)CCc2cc(O)cc(C)c2O1)CC/C=C(\C)C(=O)O
max response [1]: 0.272% | max response [2]: -1.65% | max response [3]: 4.26% | max response [4]: -3.09% | outcome [5]: inactive

C[C@@H]1O[C@@H](O[C@H]2[C@@H]3C=CO[C@@H](O[C@@H]4O[C@H](CO)[C@@H](O)[C@H](O)[C@H]4O)[C@@H]3[C@@]3(CO)O[C@@H]23)[C@H](OC(=O)/C=C/c2ccc(O)cc2)[C@H](O)[C@H]1O
max response [1]: -20.4% | max response [2]: -82.6% | max response [3]: -0.452% | max response [4]: -12.9% | outcome [5]: inactive
